Experimental data taken from PubChem BioAssay (EPA / NIEHS).
Activity calls are given as the source filed them. The calls were made as follows: active = hit-call score of the fitted dose curve at least 0.9, where 1 is the maximum; inactive = score below 0.9.

Key:
[1] = read-out: Interleukin-8 (IL8), CXCL8 (gene 3576); assay: BSK_CASM3C_IL8: BioMAP Diversity Plus: CASM3C Assay for Interleukin-8 (IL8) Biomarker Activity (AID 2283042); conditions: primary human coronary artery smooth muscle cells; actives raise or lower the signal;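 also: IL-8 protein level quantified by ELISA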
[2] = read-out: Human Leukocyte Antigen - DR isotype (HLADR), HLA-DRA (gene 3122); assay: BSK_CASM3C_HLADR: BioMAP Diversity Plus: CASM3C Assay for Human Leukocyte Antigen - DR isotype (HLADR) Biomarker Activity (AID 2283043); conditions: primary human coronary artery smooth muscle cells; actives raise or lower the signal;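 also: cell-surface HLA-DR protein level quantified by ELISA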
[3] = read-out: Macrophage colony-stimulating factor (MCSF), CSF1 (gene 1435); assay: BSK_CASM3C_MCSF: BioMAP Diversity Plus: CASM3C Assay for Macrophage colony-stimulating factor (MCSF) Biomarker Activity (AID 2283044); conditions: primary human coronary artery smooth muscle cells; actives raise or lower the signal;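 also: M-CSF protein amount quantified by ELISA after 24 h exposure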
[4] = read-out: Low-density lipoprotein receptor (LDLR), LDLR (gene 3949); assay: BSK_CASM3C_LDLR: BioMAP Diversity Plus: CASM3C Assay for Low-density lipoprotein receptor (LDLR) Biomarker Activity (AID 2283045); conditions: primary human coronary artery smooth muscle cells; actives raise or lower the signal;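 also: LDLR protein level on the cell surface quantified by ELISA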
[5] = read-out: Monocyte Chemoattractant Protein-1 (MCP1), CCL2 (gene 6347); assay: BSK_CASM3C_MCP1: BioMAP Diversity Plus: CASM3C Assay for Monocyte Chemoattractant Protein-1 (MCP1) Biomarker Activity (AID 2283046); conditions: primary human coronary artery smooth muscle cells; actives raise or lower the signal;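 also: MCP-1 level quantified by ELISA 24 h after dosing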
[6] = BSK_CASM3C_Proliferation: Cell Proliferation Assessment in the BioMAP Diversity Plus: CASM3C Assay (AID 2283047); conditions: primary human coronary artery smooth muscle cells;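 also: sulforhodamine B total protein stain as relative cell number at 560 nm; sub-confluent cells exposed 48 h before staining; fitted both ways against DMSO so gain or loss of cell number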
[7] = read-out: Monokine induced gamma interferon (MIG), CXCL9 (gene 4283); assay: BSK_CASM3C_MIG: BioMAP Diversity Plus: CASM3C Assay for Monokine induced gamma interferon (MIG) Biomarker Activity (AID 2283048); conditions: primary human coronary artery smooth muscle cells; actives raise or lower the signal;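 also: MIG protein level measured by ELISA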
[8] = read-out: serum amyloid A (SAA), SAA1 (gene 6288); assay: BSK_CASM3C_SAA: BioMAP Diversity Plus: CASM3C Assay for serum amyloid A (SAA) Biomarker Activity (AID 2283049); conditions: primary human coronary artery smooth muscle cells; actives raise or lower the signal;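 also: SAA protein level quantified by ELISA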
[9] = BSK_CASM3C_SRB: Viability Assessment in the BioMAP Diversity Plus: CASM3C Assay (AID 2283050); conditions: primary human coronary artery smooth muscle cells;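 also: cells exposed to compound for 24 h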
[10] = read-out: Thrombomodulin, THBD (gene 7056); assay: BSK_CASM3C_Thrombomodulin: BioMAP Diversity Plus: CASM3C Assay for Thrombomodulin Biomarker Activity (AID 2283051); conditions: primary human coronary artery smooth muscle cells; actives raise or lower the signal;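 also: thrombomodulin protein level measured by ELISA 24 h after dosing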
[11] = read-out: Tissue Factor, F3 (gene 2152); assay: BSK_CASM3C_TissueFactor: BioMAP Diversity Plus: CASM3C Assay for Tissue Factor Biomarker Activity (AID 2283052); conditions: primary human coronary artery smooth muscle cells; actives raise or lower the signal;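 also: cell surface tissue factor protein level read by ELISA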
[12] = read-out: Interferon-gamma inducible Protein 10 (IP10), CXCL10 (gene 3627); assay: BSK_hDFCGF_IP10: BioMAP Diversity Plus: hDFCGF Assay for Interferon-gamma inducible Protein 10 (IP10) Biomarker Activity (AID 2283053); conditions: primary human foreskin fibroblasts; actives raise or lower the signal
Method in brief: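 Primary human foreskin fibroblasts exposed to chemicals for 24 h. IP-10 measured by ELISA; changes fitted bidirectionally against DMSO baseline.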

[13] = read-out: Urokinase-type plasminogen activator receptor (uPAR), PLAUR (gene 5329); assay: BSK_CASM3C_uPAR: BioMAP Diversity Plus: CASM3C Assay for Urokinase-type plasminogen activator receptor (uPAR) Biomarker Activity (AID 2283054); conditions: primary human coronary artery smooth muscle cells; actives raise or lower the signal;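 also: cell-surface uPAR protein level quantified by ELISA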
[14] = read-out: Vascular cell adhesion molecule 1 (VCAM1), VCAM1 (gene 7412); assay: BSK_CASM3C_VCAM1: BioMAP Diversity Plus: CASM3C Assay for Vascular cell adhesion molecule 1 (VCAM1) Biomarker Activity (AID 2283055); conditions: primary human coronary artery smooth muscle cells; actives raise or lower the signal;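 also: VCAM-1 protein level quantified by ELISA on the cells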
[15] = read-out: Collagen III, COL3A1 (gene 1281); assay: BSK_hDFCGF_CollagenIII: BioMAP Diversity Plus: hDFCGF Assay for Collagen III Biomarker Activity (AID 2283056); conditions: primary human foreskin fibroblasts; actives raise or lower the signal
Method in brief: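 hDFCGF primary human dermal fibroblasts; 24 h chemical exposure; collagen III by ELISA; bidirectional curve fit vs DMSO baseline (gain or loss of signal).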

[16] = read-out: Epidermal growth factor receptor (EGFR), EGFR (gene 1956); assay: BSK_hDFCGF_EGFR: BioMAP Diversity Plus: hDFCGF Assay for Epidermal growth factor receptor (EGFR) Biomarker Activity (AID 2283057); conditions: primary human foreskin fibroblasts; actives raise or lower the signal
Method in brief: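 Primary human foreskin fibroblasts (hDFCGF system), sampled 24 h after dosing; EGFR quantified by ELISA. Bidirectional fit relative to DMSO baseline; SRB total-protein staining in parallel cultures for cytotoxicity.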

[17] = read-out: Interleukin-8 (IL8), CXCL8 (gene 3576); assay: BSK_hDFCGF_IL8: BioMAP Diversity Plus: hDFCGF Assay for Interleukin-8 (IL8) Biomarker Activity (AID 2283058); conditions: primary human foreskin fibroblasts; actives raise or lower the signal
Method in brief: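 ELISA read-out of IL-8 from primary human foreskin fibroblast cultures taken 24 h after dosing; values are bidirectional fits relative to DMSO vehicle.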

[18] = BSK_hDFCGF_Proliferation: Cell Proliferation Assessment in the BioMAP Diversity Plus: hDFCGF Assay (AID 2283059); conditions: primary human foreskin fibroblasts;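 also: curves fitted for both rise and fall of signal versus DMSO baseline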
Method in brief: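 Total protein read at 560 nm after 0.1% SRB staining of TCA-fixed human skin fibroblasts, […]. Activity is fitted in both directions relative to DMSO as baseline.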

[19] = read-out: Macrophage colony-stimulating factor (MCSF), CSF1 (gene 1435); assay: BSK_hDFCGF_MCSF: BioMAP Diversity Plus: hDFCGF Assay for Macrophage colony-stimulating factor (MCSF) Biomarker Activity (AID 2283060); conditions: primary human foreskin fibroblasts; actives raise or lower the signal
Method in brief: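 ELISA read-out of M-CSF in human dermal foreskin fibroblast cultures, 24 h after chemical dosing; gain or loss of signal fitted bidirectionally relative to DMSO baseline.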

Measured: AC50

OCC(CO)(CBr)CBr
inactive: [1] | [2] | [3] | [4] | [5] | [6] | [7] | [8] | [9] | [10] | [11] | [12] | [13] | [14] | [15] | [16] | [17] | [18] | [19]

CCC(C)c1ccccc1O (stereo unspecified)
inactive: [1] | [2] | [3] | [4] | [5] | [6] | [7] | [8] | [9] | [10] | [11] | [12] | [13] | [14] | [15] | [16] | [17] | [19]

Clc1ccc(Nc2nnc(Cc3ccncc3)c3ccccc23)cc1
active: [6] 3.48 µM | [8] 0.507 µM | [11] 8.4 µM
inactive: [1] | [2] | [3] | [4] | [5] | [9] | [10] | [12] | [13] | [14] | [15] | [17] | [19]

CCCCC(CC)C(=O)OCCOCCOCCOCCOC(=O)C(CC)CCCC (stereo unspecified)
active: [19] 20 µM
inactive: [1] | [2] | [3] | [4] | [5] | [6] | [7] | [8] | [9] | [10] | [11] | [12] | [13] | [14] | [15] | [16] | [17] | [18]

C[C@]12CC[C@@H]3c4ccc(O)cc4CC[C@H]3[C@@H]1C[C@@H](O)[C@@H]2O
active: [3] 8.12 µM
inactive: [1] | [2] | [4] | [5] | [6] | [7] | [8] | [9] | [10] | [11] | [12] | [13] | [14] | [15] | [16] | [17] | [19]

O=C1OC2(c3ccccc31)c1cc(I)c(O)c(I)c1Oc1c2cc(I)c(O)c1I
inactive: [1] | [2] | [4] | [6] | [7] | [8] | [9] | [11] | [13] | [14] | [17]
active: [3] 3.7 µM | [5] 6.12 µM | [10] 2.38 µM | [12] 16 µM | [15] 3.75 µM | [16] 1.88 µM | [19] 4.57 µM

O=C1c2ccc(O)c(O)c2C(=O)c2c(O)ccc(O)c21
active: [6] 0.0041 µM | [13] 0.0224 µM
inactive: [1] | [2] | [3] | [4] | [5] | [7] | [8] | [9] | [10] | [11] | [12] | [14] | [15] | [16] | [17] | [19]
